According to PubChem BioAssay (NCATS):
Records with an inconclusive call do not appear. Calls of active or inactive are those of the source. Calls follow the shape of the dose curve; as a rule, active = well fitted inhibition curve with a large enough effect; inconclusive = small, poorly fitted or top-dose-only effect; inactive = no such curve, though single readings can be large or run the other way. Residues, ends and D or L forms follow the SMILES beside them.

test: BET inhibitor-based combinations targeting novel dependencies in MECOM-rearranged (r) AML: HNT-34 cell line (AID 2202234); conditions: HNT-34 AML viability, CellTiter-Glo luminescence, 48 h; series mostly up to 46 µM; also: nearly all actives have a fitted effect of over 35% in size
In short: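 First, 500 cells per well were seeded; next, drugs were pinned as 11-point doses; then plates sat 48 hr in the incubator; finally CellTiter-Glo was added and luminescence read, with AUC and Z-AUC computed.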
Potency is read from the fitted curve at half-maximal effect.

SMILES	Potency
Cc1c(-c2ccc(-c3ccccc3F)cc2)nc2ccc(F)cc2c1C(=O)O	inactive
N[C@@H](CCC(=O)O)C(=O)N[C@@H](Cc1c[nH]c2ccccc12)C(=O)O (H-Glu-Trp-OH)	inactive
C[C@@H](O)[C@@H](C)Oc1nc(Nc2ccc(S(=N)(=O)C3CC3)cc2)ncc1C(F)(F)F (some centres not stated)	16.6 µM (active)
Cc1[nH]c(/C=C2\C(=O)Nc3ccc(S(=O)(=O)Cc4c(Cl)cccc4Cl)cc32)c(C)c1C(=O)N1CCC[C@@H]1CN1CCCC1	18.6 µM (active)
Cc1ccc(-c2nc(N)nc3c2nnn3Cc2cccc(CO[C@H]3CCOC3)n2)o1	inactive
Cc1c(-c2c(-c3ccc(F)o3)sc3ncnc(O[C@@H](Cc4ccccc4OCc4ccnn4CC(F)(F)F)C(=O)O)c23)ccc(OCCN2CCN(C)CC2)c1Cl	0.332 µM (active)
COc1cc(C(=O)NC(N)=Nc2ccc(C)c(NC(=O)c3ccc(-c4ccccc4)cc3)c2)cc(OC)c1OC	18.6 µM (active)
CS(=O)(=O)c1ccc(-c2cnc(NCc3ccco3)n3cnnc23)cc1	inactive
Fc1cccc(-n2cnc3c(NCc4nc5c(F)c(F)ccc5[nH]4)nc(N4CCOCC4)nc32)c1	0.296 µM (active)
Cc1ccc(Nc2cc(N[C@@H]3CCCC[C@@H]3N)nnc2C(N)=O)nc1C	16.6 µM (active)
CCNC(=O)Nc1ccc(Oc2ncnc(N)c2/C=N/OC)cc1Cl	20.9 µM (active)
O=c1oc2c(C3OCCCO3)c(O)ccc2c2c1CNCC2	inactive
COC(=O)[C@H](CCCN=C(N)N)NS(=O)(=O)c1ccc(C)cc1	inactive
CN(C)CCOc1ccc(-c2nc(-c3ccc4c(c3)CC/C4=N\O)c(-c3ccncc3)[nH]2)cc1	14.8 µM (active)
Cc1ccc(F)c(NC(=O)Nc2ccc(-c3cccc4[nH]nc(N)c34)cc2)c1	26.3 µM (active)
COc1ccc2[nH]c(C(=O)N3CCC(CC(C)(C)O)CC3)cc2c1	inactive
COc1ccc(Cl)cc1-c1cc(=O)[nH]c(=S)n1CC(N)=O	inactive
Clc1ccc(C(Cn2ccnc2)OCc2ccsc2Cl)c(Cl)c1 (configuration not stated)	18.6 µM (active)
CONC(=O)Nc1ccc(-c2sc3c(c2CN(C)C)c(=O)n(-c2ccc(OC)nn2)c(=O)n3Cc2c(F)cccc2F)cc1	inactive
Nc1ncccc1-c1nc2ccc(-c3ccccc3)nc2n1-c1ccc(C2(N)CCC2)cc1	16.6 µM (active)
Cc1ccc(-c2ncc(Cl)cc2-c2ccc(S(C)(=O)=O)cc2)cn1	inactive
O=C(/C=C/c1ccc(Cl)cc1)N1CCC2(CC1)CN(Cc1ccc(Cl)c(Cl)c1)C(=O)O2	26.3 µM (active)
O=C(Nc1cccc(Nc2ncc(Br)c(NCCc3cnc[nH]3)n2)c1)N1CCCC1	1.66 µM (active)
CCOC(=O)[C@H](CCc1ccccc1)N[C@H]1CCc2ccccc2N(CC(=O)O)C1=O	inactive
CCN(CC)CCNc1ccc(C)c2sc3ccccc3c(=O)c12	16.6 µM (active)
CC1=C2C[C@H]3[C@@H](CC[C@@H]4C[C@H](NS(C)(=O)=O)CC[C@@]43C)[C@@H]2CC[C@@]2(C1)O[C@@H]1C[C@H](C)CN[C@H]1[C@H]2C	16.6 µM (active)
C=CCNC1=C2C[C@@H](C)C[C@H](OC)[C@H](O)[C@@H](C)/C=C(\C)[C@H](OC(N)=O)[C@@H](OC)/C=C\C=C(/C)C(=O)NC(=CC1=O)C2=O	11.8 µM (active)
